Assay outcomes as filed in PubChem BioAssay.
This is one part of a sample in which hits are shown more often than they occur.
CD11b adhes enh – enhancers of human CD11b/CD18 binding to fibrinogen; K562 CD11b/CD18 adhesion to fibrinogen, ATPlite luminescence; activation, % at 10 µM; 0.07% of 93,000 active; AID 1499;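 active = 10 µM primary screen giving 50% or more activity, confirmed by 40% or more on retest at that dose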
Cav3 T inh – inhibitors of human Cav3.2 T-type calcium channel. Cav3.2-expressing cells, Fluo-4 calcium fluorescence FDSS; stronger effect = lower value. B-score at 10 µM. 4% of 100,000 active. AID 449739;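 active = single-dose well whose peak fluorescence ratio is a statistical outlier from its plate by either plate-standardised score or position-corrected B-score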
CD11b adhes inh – blocks human CD11b/CD18 adhesion to fibrinogen. P05107+P11215. K562 CD11b/CD18 adhesion to fibrinogen, ATPlite luminescence; Mn2+ added to activate the integrin. inhibition, % at 10 µM. 0.54% of 93,000 active. AID 1497;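 active = primary inhibition of 50% or more at 10 µM, then 40% or more on retest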
Ecoli WT expand – E. coli BW25113 growth inhibition, expanded screen; OD600 absorbance; growth inhibition, % at 100 µM; 0.15% of 98,000 active;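 active = growth inhibition above about 50% at one test dose, limit read from the data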;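 also: growth measured after 20 h incubation at 37 °C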
Hits are given with their value; i = inactive; nt = no result given.

SMILES | CD11b adhes enh | Cav3 T inh | CD11b adhes inh | Ecoli WT expand
O=C(CSc1nc2ccccc2s1)NCCOc1ccccc1 | i | nt | i | nt
COc1ccc(CNC(=O)CSCc2cnn(-c3ccccc3)c2-n2cccc2)cc1 | i | -7 | i | i
CC1(c2nnc(-c3cccc(Cl)c3)o2)CC(c2cccnc2)=NO1 (centres undefined) | nt | i | nt | nt
C=C(C)CNC(=S)N/N=C1\CCCCc2ccccc21 | i | nt | i | nt
N/C(Cc1ccc([N+](=O)[O-])cc1)=N\OC(=O)c1ccc2ccccc2c1 | i | i | i | i
CCCCCCOC(=O)C(C#N)c1nc2ccccc2nc1N1CCN(C)CC1 (centres undefined) | i | i | i | i
C[C@H]1CCC[C@@]2(O[C@@H](CCO)C[C@@H](O)[C@@H]2O)O1 | nt | i | nt | nt
CCOC(=O)C(C)n1cnc2c(nnn2Cc2ccc(Cl)cc2)c1=O (centres undefined) | i | -4.5 | i | i
Cc1ccc(C)c(S(=O)(=O)C(C#N)c2nc3ccccc3nc2N2CCOCC2)c1 (centres undefined) | i | i | 95 | i
Cc1ccc(-c2nnn(CC(=O)N(Cc3ccco3)C(C(=O)NC(C)(C)C)c3cccs3)n2)o1 (centres undefined) | nt | -6.3 | nt | i
CCOC(=O)C1=NN(c2ccc(C)cc2)C2(S1)SC(C(C)=O)=C(C)N2c1ccccc1 (centres undefined) | nt | i | nt | i
COC(=O)c1c(NC(=O)CSc2nc3ccccc3c(=O)n2Cc2ccco2)sc(C)c1C | i | nt | i | nt
O=C(/C=C/c1ccc([N+](=O)[O-])cc1)NCC1CCCO1 (centres undefined) | nt | i | nt | i
CSCc1nnc(NC(=O)c2ccc(S(=O)(=O)N(CC(C)C)CC(C)C)cc2)o1 | i | -6.02 | i | i
CN(C)c1ccc(NC(=O)CSc2nc3ccccc3c(=O)n2C2CCCCC2)cc1 | i | i | i | i
Cc1ccc(-c2noc(C3CCCN(S(=O)(=O)c4ccc5ccccc5c4)C3)n2)o1 (centres undefined) | 53 | nt | i | i
O=C(CSc1nc(-c2ccccc2)c(-c2ccccc2)[nH]1)NCCN1C(=O)CSC1=O | i | i | i | i
Cc1ccc(C)c(Cn2c(CO)nc3ccccc32)c1 | i | -6.44 | i | i
Cc1nc(C(=O)NCc2ccccc2)sc1C1(C)CC(c2ccccc2)=NO1 (centres undefined) | nt | i | nt | nt
O=C(C(Sc1ccccc1)c1ccccc1)N1CCOCC1 (centres undefined) | i | nt | i | nt
CCCCNc1oc(-c2cccs2)nc1S(=O)(=O)c1ccccc1 | i | -3.26 | i | i
CCOC(=O)c1oc2ccccc2c1CN1CCN(C(=O)c2ccccc2)CC1 | i | i | i | i
COc1ccc2ccccc2c1C(O)c1nccn1C (centres undefined) | i | -5.6 | i | i
Cc1cccc(NC(=S)NNC(=O)c2csc3c2CCCC3)c1 | nt | -3.5 | nt | i
CCC(C)(C)n1nnnc1C(c1ccc(C)cc1)N1CCN(Cc2ccc3c(c2)OCO3)CC1 (centres undefined) | nt | -4.4 | nt | nt
SMILES | CD11b adhes enh | Cav3 T inh | CD11b adhes inh | Ecoli WT expand
CCC(=O)Nc1cccc2c1C(=O)N(C)C2=O | nt | i | nt | nt
CN(C(=O)CSc1nc(N)c2c3c(sc2n1)CSC(C)(C)C3)c1ccccc1 | i | nt | i | nt
CCCCn1c(-c2ccncc2)nc2c1c(=O)[nH]c(=O)n2CC(C)C | i | 3.1 | i | i
Cc1cc(NC(=O)CSc2nnc(-c3ccc4c(c3)OCCO4)o2)no1 | i | i | i | i
CC(C)n1cnc2c(N(C)c3ccccc3)nc(N(CCN(C)C)Cc3ccccc3)nc21 | nt | i | nt | nt
C=CCn1c(C)cc(C(=O)COC(=O)[C@@H](NC(=O)c2ccccc2Cl)C(C)C)c1C | i | nt | 79.0 | nt
COC(=O)c1ccc(CSc2nc3cc(Cl)ccc3s2)o1 | i | i | i | i
CC1=C[C@H]2OC(=O)[C@@H](C)[C@H]2C[C@@H]2[C@H]1C[C@@H](O)[C@@]2(C)O | nt | i | nt | nt
CCCCCC(/C=N/Nc1ccc(S(=O)(=O)N2CCOCC2)cc1[N+](=O)[O-])=C\c1ccccc1 | i | i | i | i
CNC(=S)N1CCN(c2c(F)cc3c(=O)c(C(=O)O)cn(C4CC4)c3c2OC)CC1C (centres undefined) | i | 4.4 | i | 100
CCOC(=O)CN1C(=O)C(Sc2n[nH]c(-c3cccc(C)c3)n2)CCc2ccccc21 (centres undefined) | i | i | i | i
COc1c(N2CCN(C(=S)Nc3ccccc3)C(C)C2)c(F)cc2c(=O)c(C(=O)O)cn(C3CC3)c12 (centres undefined) | nt | nt | nt | 99
CC1(C)C[C@H](O)[C@@]23C[C@@H](OC2=O)[C@]2(C)C(=CCC4[C@@]5(C)CC[C@H](O)C(C)(C)C5CC[C@]42C)[C@@H]3C1 (some centres undefined) | nt | i | nt | nt
CCOc1ccccc1C(=O)Nc1cccc(-c2nnc(-c3ccccc3)o2)c1 | i | i | i | i
Cc1cc(C)n(C(=O)c2ccc(C)c(S(=O)(=O)N3CCCC3)c2)n1 | i | i | i | i
CC1=NN(/C(=N\c2nnc(C)s2)Nc2ccc(C(C)(C)C)cc2)[C@H](c2ccc(C)cc2)S1 | nt | -5.6 | nt | nt
O=C(NC1CCN(C(=O)N2c3ccccc3Sc3ccccc32)CC1)c1ccccc1Cl | i | i | i | i
CCOC(=O)c1c(NS(=O)(=O)c2ccc(Br)cc2)sc2c1CCC2 | nt | -8.5 | nt | nt
CC(C)N(C(=O)CSc1nc2ccccc2n1Cc1ccc(F)cc1)C(C)C | nt | -6.3 | nt | nt
COc1ccccc1CO/N=C/c1cccn1-c1nccc(N(C)C)c1C#N | i | i | i | i
COc1cccc(CNC(=O)C2CCN(Cc3cnn(-c4ccccc4)c3-n3cccc3)CC2)c1 | i | -4.6 | i | i
COc1ccc(-n2c(Cc3cccn3C)nnc2SCC(=O)Nc2ccc(Cl)cc2)cc1 | i | -4.5 | i | i
Cc1ccccc1C(=O)N[C@H](C(=O)OCC(=O)c1ccc[nH]1)C(C)C | i | nt | i | nt
CC(=Nc1ccccc1C)C1=C(O)CSC1=O | i | i | i | i
COc1ccccc1NC(=O)C(NC(=O)OC(C)(C)C)C(C)OCc1ccccc1 (centres undefined) | nt | i | nt | i
SMILES | CD11b adhes enh | Cav3 T inh | CD11b adhes inh | Ecoli WT expand
O=C(CSc1nnc(Cc2cccs2)n1Cc1ccco1)Nc1ccc(Br)cc1 | i | -4 | i | i
C[C@H]1COc2c(N3CCN(C)CC3)c(F)cc3c(=O)c(C(=O)O)cn1c23 | nt | i | nt | nt
Cc1cccc(Nc2ccccc2C(=O)OCC(=O)N(C)C2CCS(=O)(=O)C2)c1C (centres undefined) | i | -3.4 | i | i
Cc1ccc(S(=O)(=O)Nc2cc(C)c(O)c(S(=O)(=O)c3ccc(C)cc3)c2)cc1 | nt | -3.65 | nt | i
Cc1cccc(C(=O)O/N=C(\N)Cc2ccc([N+](=O)[O-])cc2)c1 | i | -4.49 | i | i
Cc1ccc2cc(CN(Cc3ccc4c(c3)OCO4)Cc3nnnn3Cc3ccco3)c(=O)[nH]c2c1 | i | -6.7 | i | i
CC1(C)C([N+](=O)[O-])C(c2ccc(Cl)cc2)NC(c2ccc(Cl)cc2)C1[N+](=O)[O-] (centres undefined) | i | nt | i | nt
COc1ccc(C)cc1NCC(=O)Nc1ccc(C(C)(C)C)cc1 | i | nt | i | nt
CCOC(=O)c1ccc(N2Cc3ccccc3C2)cc1O | 68 | i | i | i
Cn1c(=O)c(C(=O)CSc2nnc(Nc3ccccc3)s2)c(N)n(Cc2ccccc2)c1=O | i | i | i | i
CC(C)CNc1cc(N2CCCC2)ccc1[N+](=O)[O-] | nt | i | nt | i
Cc1cc(C(=O)NCC(=O)OC(C(=O)Nc2cc(C(F)(F)F)ccc2Cl)c2ccccc2)ccc1[N+](=O)[O-] (centres undefined) | i | -9 | i | i
CCn1c(SCC(=O)Nc2ccc(C(=O)OC)cc2)nc2cccnc21 | nt | i | nt | nt
CCOC(=O)C1=NN(c2ccccc2)C2(S1)SC(C(C)=O)=C(C)N2c1ccccc1 (centres undefined) | i | -4.8 | i | i
COc1ccc(CNC(=O)C(C#N)c2nc3ccccc3nc2N2CCCC2)cc1 (centres undefined) | i | -7.3 | i | i
